# A selection: hits, their analogues and other compounds. The true share with any hit is near 4.6%.
# TRHR agonist = qHTS for Small Molecule Agonists and Allosteric Enhancers of Human TRH Receptor: Primary Screen for Agonists; Thyrotropin-releasing hormone receptor (Homo sapiens), P34981; actives 0.18% (n = 360,000); activation, % at 2 µM; TRHR cells, calcium flux fluo-8, FDSS agonist mode; further: 0% is about no effect
#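 TRHR-expressing cells, plated overnight in medium with 10% serum, were loaded with fluo-8 calcium dye at room temperature. After a 10 s baseline, library compound was pin-added and calcium release was recorded kinetically (ex 480/em 530) as agonist response.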
# D1 antag = Antagonist of Human D 1 Dopamine Receptor: qHTS; D(1A) dopamine receptor (Homo sapiens), P21728; HEK293 TREx D1 cells, calcium flux, dopamine EC80; active compounds read low; activity change, negative = inhibition, % at 10 µM; actives 3.2% (n = 360,000); in the data active means activity change below about -30%; further: on the % scale 0 is the no-effect control and ±100 the full control effect
# Target sequence (P21728 whole entry, looked up): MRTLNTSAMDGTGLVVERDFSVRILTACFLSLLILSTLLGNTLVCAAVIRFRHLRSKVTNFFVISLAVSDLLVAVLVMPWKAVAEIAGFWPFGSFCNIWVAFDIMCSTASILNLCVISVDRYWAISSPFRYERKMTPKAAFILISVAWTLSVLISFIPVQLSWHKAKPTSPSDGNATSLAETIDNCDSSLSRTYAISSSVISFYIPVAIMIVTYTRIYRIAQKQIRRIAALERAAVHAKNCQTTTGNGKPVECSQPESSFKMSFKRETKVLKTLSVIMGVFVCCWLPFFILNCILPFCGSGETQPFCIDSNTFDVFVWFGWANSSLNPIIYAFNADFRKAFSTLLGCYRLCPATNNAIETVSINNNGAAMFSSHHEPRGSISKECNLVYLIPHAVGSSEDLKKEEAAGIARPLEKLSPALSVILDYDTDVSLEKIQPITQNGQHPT
#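 Compound effects on dopamine-evoked calcium signalling were measured in tetracycline-induced HEK293 Trex D1 cells. Dopamine at EC80 followed a 180 s compound pre-read, and fluorescence was tracked kinetically for 180 s more.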
# TRHR enhancer = qHTS for Small Molecule Agonists and Allosteric Enhancers of Human TRH Receptor: Primary Screen for Enhancers; actives 0.66% (n = 360,000); TRHR cells, fluo-8 calcium fluorescence, EC20 TRH enhancement; enhancement, % at 2 µM; Thyrotropin-releasing hormone receptor (Homo sapiens), P34981; in the data active means enhancement above about 30%; further: 0% is about no effect
#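 TRHR-expressing cells loaded with fluo-8 calcium dye were read kinetically (ex 480/em 530) during compound addition, then stimulated with an EC20 of TRH (10 nM final). Enhancement of the Gq-mediated intracellular calcium response was scored.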
# D1 agonist = Allosteric Agonists of the Human D1 Dopamine Receptor: qHTS; D(1A) dopamine receptor (Homo sapiens), P21728; HEK293 T-REx D1 cells, calcium flux, agonist mode; activation, % at 2 µM; actives 1% (n = 360,000); further: 0% is about no effect
#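 Agonism was scored from calcium flux recorded over 180 s (1 read/s) after pintool compound addition, following a 10-cycle baseline. Cells were inducible force-coupled HEK293 TREx D1, plated overnight at 30 C and loaded with no-wash calcium dye.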
# D1 potentiator = Potentiators of Human D1 Dopamine Receptor: qHTS | potentiation, % at 10 µM | HEK293 TREx D1 cells, calcium flux, dopamine EC20 potentiation | D(1A) dopamine receptor (Homo sapiens), P21728 | actives 0.036% (n = 360,000); in the data active means potentiation above about 30%; further: 0% is about no effect
# Numbers without * were called inactive; . = not tested or not shown; ! = repeats disagree. Unless noted, no stated cut-off is given here; in the data, active means activation above about 30%; inactive means the rest.
SMILES,TRHR agonist,D1 antag,TRHR enhancer,D1 agonist,D1 potentiator
O=C(NCc1ccccc1CN1CCCC1)c1ccc(Cl)c(S(=O)(=O)N2CCCC2)c1,-0.2,-51.1*,-1.7,12.1,-7.7
COc1ccc(N2CCN(CC(=O)Nc3nc(C)cs3)CC2)cc1,1.9,-40.5*,6.2,1.7,-1.1
CCCCNCC#CCOc1cc(C)ccc1C(C)C,-1.0,5.5,9.1,86.7*,-2.0
Cc1occc1C(=O)/C(C#N)=C/c1ccc(O)c(Br)c1,18.4,-15.8,8.0,45.2*,.
Cc1ccccc1Oc1nc2c(c(=O)n(C)c(=O)n2C)n1C,-0.1,-4.1,-1.1,2.4,-5.0
CC1CC(C)(C)NC(=S)O1 (stereo unspecified),0.9,-2.6,4.1,0.5,-5.2
COc1ccccc1N1CCN(C(=O)c2cc(-c3ccc4c(c3)OCO4)on2)CC1,0.4,-5.3,0.8,1.1,-3.9
N#C/C(=N\Nc1ccc(Cl)c(Cl)c1)C(=O)C1CC1,0.2,-44.3*,-3.0,23.0,-4.8
O=C(NCCCn1ccnc1)c1cccc(S(=O)(=O)Nc2ccc(F)cc2)c1,0.2,5.2,-0.7,3.4,1.8
Cc1ccc(CC(NC(=O)c2ccccc2)C(=O)NC(CC(C)C)C(=O)O)cc1 (stereo unspecified),0.3,5.7,-7.0,1.2,-10.2
O=C(Cn1nc(N2CCN(c3ccccc3)CC2)ccc1=O)NCc1ccccc1F,0.3,-36.8*,-3.3,-0.2,-3.0
CC1CCN(CCCNC(=O)C2CCC(CNS(=O)(=O)c3cccc4nsnc34)CC2)CC1 (stereo unspecified),0.5,-5.5,8.6,0.3,2.8
C#CCOCCOCCOCCNc1nc(N2CCN(C(=O)[C@H]([C@@H](C)CC)n3cc(CCCN=C(N)N)nn3)CC2)nc(N2CCN(C(=O)[C@H](CCCCN)n3cc(CC(C)O)nn3)CC2)n1 (stereo partly specified),-0.4,12.9,-1.7,3.2,-5.0
Cc1ccc(NC(=O)C(=O)NCC2OCCc3ccccc32)cc1 (stereo unspecified),0.3,-5.6,32.6*,2.1,-0.3
O=S(=O)(Nc1ncnc2scc(-c3ccc(F)cc3)c12)c1cc(F)ccc1F,0.3,-6.0,2.9,3.9,-5.0
CCOC(=O)C1CCN(C/C=C/c2ccccc2OC)CC1,-0.3,-21.5,-4.2,11.2,-1.6
Cc1cccc(CNC(=O)c2cc3cc(S(=O)(=O)N4CCCCC4)ccc3n2C)c1,0.3,-46.3*,0.1,4.3,-3.9
Cc1cc(C)cc(NC(=O)Cn2cc3c(n2)CCCCC3)c1,-0.6,-1.2,1.0,51.1*,-0.2
CC1Sc2ccc(S(=O)(=O)N3CCC(C(=O)NCC(C)c4ccccc4)CC3)cc2NC1=O (stereo unspecified),0.0,-76.1*,-8.3,2.3,-21.9
CCOC(=O)c1c(C)[nH]c(C)c1S(=O)(=O)N1CCCC(C(=O)NCc2ccc(N(C)C)cc2)C1 (stereo unspecified),-0.3,-31.1*,-2.5,2.8,-4.3
Cc1ccccc1OCC(=O)Nc1ccncc1,-1.4,-18.2,2.4,12.4,-3.8
O=C(O)c1cc2c(s1)-c1ccccc1OC2,-0.1,9.9,5.8,2.2,-2.1
C=CCOC(=O)C1=C(C)NC(=O)NC1/C=C/c1ccccc1 (stereo unspecified),-0.4,-30.5*,4.3,1.2,-3.9
N#Cc1cccc(C(=O)OCC(=O)NC(=O)NC2CCCCC2)c1,0.5,-2.4,-2.2,4.6,-2.8
O=[N+]([O-])c1ccc(-n2ccnc2)cc1,0.5,-38.3*,0.0,1.6,-9.2
SMILES,TRHR agonist,D1 antag,TRHR enhancer,D1 agonist,D1 potentiator
CC(C)(C)SCCNC(=O)/C=C/c1ccc([N+](=O)[O-])cc1,2.4,-36.2*,23.6,12.7,-5.5
CC(CC12CC3CC(CC(C3)C1)C2)NCc1ccccc1O (stereo unspecified),0.9,-0.7,7.2,15.7,-13.0
CC1CCN(c2nc3ccc(C(=O)N4CCN(Cc5ccc6c(c5)OCO6)CC4)cc3s2)CC1,-1.4,-30.6*,5.0,2.7,.
O=C(CCCOc1cccc(Br)c1)NC1CCC(O)CC1 (stereo unspecified),1.7,-11.5,-6.7,1.6,1.9
COc1ccc(C)cc1Nc1nc2c(S(=O)(=O)c3cccc(Cl)c3)nnn2c2ccsc12,0.7,-24.1,-1.2,-0.7,-7.8
COc1ccc2[nH]c(CN3CCN(CC(C)C)C(CCO)C3)c(C)c2c1 (stereo unspecified),0.8,-11.2,-3.0,7.0,5.0
O=C(c1ccoc1)N1CCC2(CC1)Oc1ccc(Cl)cc1C(=O)C21CC(c2cccnc2)=NO1 (stereo unspecified),1.5,-100.5*,-2.5,4.7,-8.8
COc1ccc(N2CCN(C(=O)COC(=O)Cc3cccc(OC)c3)CC2)cc1,-0.3,7.7,-1.9,2.3,-4.0
C/C(=N\N=C(N)N)c1cccc(Cl)c1,1.4,-47.3*,1.9,5.2,-10.3
O=C(Nc1ccc(O)cc1)C1CC=CCC1 (stereo unspecified),-0.1,-100.0*,0.1,4.3,-6.8
CCOC(=O)/C(C#N)=C\c1ccc(N2CCN(C/C=C/c3ccccc3)CC2)cc1,11.9,-22.4,0.2,108.9*,-9.3
O=C(NC(Cc1ccc(O)cc1)C(=O)O)c1ccco1 (stereo unspecified),0.1,-19.3,-5.4,1.2,0.2
COCc1c(C(=O)OC)nnn1-c1ccc(C(F)(F)F)cc1[N+](=O)[O-],1.1,-0.5,-18.7,3.8,-3.0
CCn1c(=O)[nH]c2cc(C(=O)Nc3cc(C)cc(C)c3)ccc2c1=O,-1.0,-20.8,-0.8,7.7,-2.8
CCc1ccc(C(C)NC(=S)NCc2ccc(F)cc2)cc1 (stereo unspecified),8.7,3.2,-6.9,76.3*,-1.2
OCc1cnc(SCc2ccccc2)n1Cc1ccccc1,-0.1,2.1,-6.7,3.4,-1.8
O=C(Nc1nnc(C2=COCCO2)o1)c1ccc(Cl)cc1,-0.1,-21.5,11.8,-0.5,5.1
CCCN(CCC)CC(O)Cn1cc(/C=C/C(=O)c2ccccc2)c2ccccc21 (stereo unspecified),2.2,-30.7*,-1.9,72.5*,-1.1
CC(=O)c1ccc(NC(=O)Nc2ccc3snnc3c2)cc1,2.7,-73.9*,5.1,46.1*,-3.6
COc1ccc(-n2c(CN3CCOCC3)nc3ccc([N+](=O)[O-])cc3c2=O)c(OC)c1,-1.3,3.5,-6.3,0.1,-2.5

# Screens from PubChem BioAssay.
